Data reported in the supplement of paper PMC12494721.
Where a name gives a salt, the structure may show the parent alone.

Tests used:
Conditions in all cases: incubation time: 27 h, anaerobic, 37 °C;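 for the amine columns active = adjusted P below 0.05 in both replicates with a change the same way and a mean fold change under 0.8 or over 1.25; inactive = the rest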
[1] = test system: Clostridium sporogenes DSM 1664; experiment: growth (OD595) fold change vs plate DMSO controls (fold change (ratio)); higher = more growth
How it was run: (§1)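 The reported measure is growth: the fold change against the median of DMSO controls on the plate. Absorbance at 595 nm from anaerobic 96-well mGAM cultures grown for 27 h at 37 °C was blank-subtracted, corrected for background with 20 µM compound solutions in water, and converted to OD with a calibration factor of 5. Fold changes above 1.5 appear as NA, and values are the mean of 2 biological replicates.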

Escherichia coli IAI1 [2] = experiment: as above
How it was run: as §1

[3] = test system: Klebsiella aerogenes DSM 30053; experiment: as above
How it was run: as §1

[4] = test system: Ruminococcus gnavus DSM 108212; experiment: as above
How it was run: as §1

[5] = test system: Klebsiella aerogenes DSM 30053; experiment: fold change of Histamine concentration vs plate DMSO controls (fold change (ratio)); higher = more amine produced, active = hit call of the paper (significant change in both replicates, either direction)
How it was run: (§2)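 Extracts of whole anaerobic mGAM cultures were analysed for amines by LC–triple-quadrupole MS with dynamic MRM and external calibration curves, with drift corrected within batch. Four gut strains were grown at 37 °C for 27 h in 80 µL wells with compounds at 20 µM final, sweeteners at 50 µM final. Each value expresses fold change over plate DMSO controls. The average of 2 biological replicates is shown.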

[6] = test system: Clostridium sporogenes DSM 1664; experiment: fold change of Tryptamine concentration vs plate DMSO controls (fold change (ratio)); higher = more amine produced, active = hit call of the paper (significant change in both replicates, either direction)
How it was run: as §2

[7] = test system: Ruminococcus gnavus DSM 108212; experiment: as above
How it was run: as §2

Escherichia coli IAI1 [8] = experiment: fold change of Putrescine concentration vs plate DMSO controls (fold change (ratio)); higher = more amine produced, active = hit call of the paper (significant change in both replicates, either direction)
How it was run: as §2

[9] = test system: Klebsiella aerogenes DSM 30053; experiment: as above
How it was run: as §2

Escherichia coli IAI1 [10] = experiment: fold change of Cadaverine concentration vs plate DMSO controls (fold change (ratio)); higher = more amine produced, active = hit call of the paper (significant change in both replicates, either direction)
How it was run: as §2

[11] = test system: Klebsiella aerogenes DSM 30053; experiment: as above
How it was run: as §2

[12] = test system: Ruminococcus gnavus DSM 108212; experiment: fold change of 2-Phenylethylamine concentration vs plate DMSO controls (fold change (ratio)); higher = more amine produced, active = hit call of the paper (significant change in both replicates, either direction)
How it was run: as §2

| SMILES | growth [1] | growth (Escherichia coli IAI1 [2]) | growth [3] | growth [4] | fold change of Histamine concentration [5] | fold change of Tryptamine concentration [6] | fold change of Tryptamine concentration [7] | fold change of Putrescine concentration (Escherichia coli IAI1 [8]) | fold change of Putrescine concentration [9] | fold change of Cadaverine concentration (Escherichia coli IAI1 [10]) | fold change of Cadaverine concentration [11] | fold change of 2-Phenylethylamine concentration [12] |
| --- | --- | --- | --- | --- | --- | --- | --- | --- | --- | --- | --- | --- |
| CN(C)C/C=C(/c1ccc(Br)cc1)c1cccnc1 [Zimelidine dihydrochloride monohydrate] (20 µM) | 0.928 | 0.997 | 0.991 | 1.03 | 1.01 (inactive) | 1.03 (inactive) | 0.987 (inactive) | 0.804 (inactive) | 0.993 (inactive) | 1.49 (active) | 0.978 (inactive) | 1.04 (inactive) |
| CC(=O)CC(c1ccccc1)c1c(O)c2ccccc2oc1=O (stereo unspecified) (20 µM) | 1.05 | 0.981 | 1 | 1.15 | 1.01 (inactive) | 0.979 (inactive) | 0.984 (inactive) | 1.01 (inactive) | 1 (inactive) | 0.995 (inactive) | 0.99 (inactive) | 0.99 (inactive) |
| Nc1nc(=O)c2nc(CNc3ccc(C(=O)N[C@@H](CCC(=O)O)C(=O)O)cc3)cnc2[nH]1 [Folic acid] (20 µM) | 0.939 | 1.08 | 0.988 | 0.783 | 0.93 (inactive) | 1.04 (inactive) | 0.955 (inactive) | 1.05 (inactive) | 0.997 (inactive) | 0.98 (inactive) | 1.01 (inactive) | 0.928 (inactive) |
| Clc1ccc2nsnc2c1NC1=NCCN1 [Tizanidine hydrochloride] (20 µM) | 0.00885 | 1.01 | 1.15 | 0.103 | 0.919 (inactive) | 0.0144 (active) | 0.0877 (active) | 0.984 (inactive) | 0.995 (inactive) | 0.983 (inactive) | 1.02 (inactive) | 0.0862 (active) |
| NCCCC(O)(P(=O)(O)O)P(=O)(O)O [Alendronate sodium] (20 µM) | 1.08 | 1.04 | 1.1 | 1.03 | 0.858 (inactive) | 1.1 (inactive) | 1.05 (inactive) | 0.992 (inactive) | 0.947 (inactive) | 1.01 (inactive) | 1.01 (inactive) | 1.05 (inactive) |
| Oc1c(Cl)cc(Cl)c2cccnc12 [Chloroxine] (20 µM) | 1.12 | 0.966 | 1.02 | 0.369 | 0.921 (inactive) | 1.02 (inactive) | 0.589 (active) | 0.945 (inactive) | 0.981 (inactive) | 1.31 (active) | 1.01 (inactive) | 0.681 (inactive) |
| C[C@]12CC[C@@H]3c4ccc(O)cc4C[C@@H](CCCCCCCCC[S+]([O-])CCCC(F)(F)C(F)(F)F)[C@H]3[C@@H]1CC[C@@H]2O (stereo partly specified) [Fulvestrant] (20 µM) | 1.25 | 1.06 | 1.03 | 1.13 | 0.97 (inactive) | 0.98 (inactive) | 1.2 (inactive) | 0.954 (inactive) | 0.979 (inactive) | 0.974 (inactive) | 1.02 (inactive) | 1.21 (inactive) |
| OC[C@@H](O)[C@@H](O)[C@H](O)[C@@H](O)CO [Sorbitol] (50 µM) | 1.06 | 0.929 | 0.967 | 1.1 | 1.03 (inactive) | 0.988 (inactive) | 0.966 (inactive) | 0.923 (inactive) | 0.869 (inactive) | 1.1 (inactive) | 1.06 (inactive) | 0.959 (inactive) |
| CC(=O)NCCCS(=O)(=O)O [Acamprosate calcium] (20 µM) | 1.08 | 0.999 | 0.963 | 0.795 | 1.02 (inactive) | 1.02 (inactive) | 0.996 (inactive) | 0.995 (inactive) | 1.02 (inactive) | 0.983 (inactive) | 1 (inactive) | 0.996 (inactive) |
| COc1ccccc1N1CCN(CC(O)COc2cccc3ccccc23)CC1 (stereo unspecified) [Naftopidil dihydrochloride] (20 µM) | 1.11 | 0.99 | 1.17 | 0.961 | 0.884 (inactive) | 1.02 (inactive) | 0.888 (inactive) | 0.981 (inactive) | 1.01 (inactive) | 1.06 (inactive) | 1.02 (inactive) | 0.963 (inactive) |
| Cc1cc(NS(=O)(=O)c2ccc(N)cc2)nc(C)n1 [Sulfisomidine] (20 µM) | 1.12 | 1.07 | 1.04 | 1.03 | 1.02 (inactive) | 1.08 (inactive) | 1.04 (inactive) | 0.985 (inactive) | 0.987 (inactive) | 0.993 (inactive) | 0.992 (inactive) | 1.08 (inactive) |
| NS(=O)(=O)c1cc2c(cc1Cl)N=C(CSCc1ccccc1)NS2(=O)=O [Benzthiazide] (20 µM) | 1.1 | 0.998 | 1.02 | 1.08 | 0.978 (inactive) | 0.983 (inactive) | 0.961 (inactive) | 0.975 (inactive) | 0.993 (inactive) | 1.02 (inactive) | 0.993 (inactive) | 0.939 (inactive) |
| CCOC(=O)C1=C(C)NC(C)=C(C(=O)OCC)C1c1ccccc1/C=C/C(=O)OC(C)(C)C [Lacidipine] (20 µM) | 1.03 | 0.928 | 0.929 | 1.12 | 1.13 (inactive) | 0.849 (inactive) | 0.944 (inactive) | 0.962 (inactive) | 1.03 (inactive) | 1.01 (inactive) | 0.979 (inactive) | 0.955 (inactive) |
